“And” between values parts separate entries of the source, which are not always exact repeats. Equal entries are not always repeated. Inconclusive results are not listed. Entries that show only a call come without a potency. A structure can be active in one record and inactive in another. The source made the active and inactive calls. The call rests on the fitted dose curve; in most records, active means well fitted cell-killing curve with a large enough effect in the repeat runs; inconclusive means weak or mixed curves; inactive means no such curve, though single readings can be large or run the other way.

The text below walks through data of PubChem BioAssay (Tox21).
Potency means the concentration at half of the fitted maximal effect.

A short description of this assay: qHTS assay for identifying genotoxic compounds that show differential cytotoxicity against isogenic chicken DT40 cell lines with known DNA damage response pathways - Rad54/Ku70 mutant cell line (AID 743015). Further: nearly all actives have a fitted effect of over 60% in size. Conditions: DT40 Rad54/Ku70 mutant viability, CellTiter-Glo, 40 h; series mostly up to 66.8 µM. The source says:
National Center for Advancing Translational Sciences [NCATS]
NIH Chemical Genomics Center [NCGC]
U.S. Environmental Protection Agency [EPA]
National Institutes of Environmental Health Sciences [NIEHS]
National Toxicology Program [NTP]
U.S. Food and Drug Administration [FDA]
DNA repair pathways play a critical role in cellular homeostasis by repairing DNA damage induced by endogenous processes and xenobiotics. Isogenic chicken DT40 cell lines deficient in different DNA repair pathways can be used to identify genotoxic compounds and aid in characterizing the nature of the DNA damage induced. Two DNA repair-deficient cell lines with disrupted genes, Rad54/Ku70 or Rev3, were used to screen the Tox21 10K compound library. Possible genotoxicity was based on the presence of a significant increase in cytotoxicity in one or more of the DNA repair-deficient cell lines compared to that observed in the parental DNA repair-proficient cell line. CellTiter Glo viability assay (Promega, Madison, WI) was used to measure cell viability in these cells after compound treatment. This assay includes the data from the Rad54/Ku70 mutant cell line.
Tox21 Assay Protocol Summary:
300 DT40 mutant cells in 5 uL/well were dispensed into white, solid-bottom 1536-well plates using a Multidrop Combi (ThermoFisher Scientific, Waltham, MA) dispenser. After the assay plates were incubated at 37 C/5% CO2 for approximately 0.5 hour, 23 nL of compounds dissolved in DMSO, positive controls or DMSO only was transferred into the assay plate by a pintool work station (Kalypsys, San Diego, CA). The assay plates were incubated at 37 C/5% CO2 for 40 hours. After 5 uL per well of CellTiter-Glo reagent was added into each well of the assay plates, the plates were incubated for 30 min at room temperature and the luminescence intensity of the plates was measured using a ViewLux (PerkinElmer, Shelton, CT) plate reader.
`NCCNc1cccc2ccccc12`: the Potency entry was “inactive”.

Regarding `COC(=O)c1ccc(O)cc1`, the Potency result was “inactive”.

As for `O=c1c(-c2ccc(O)cc2)coc2cc(O)cc(O)c12`, the Potency was 11.9 µM (active) and 47.7 µM (active) and 27.3 µM (active).

Consider `CC(=O)c1ccc(S(=O)(=O)NC(=O)NC2CCCCC2)cc1`, for which the Potency entry was “inactive”.

As to `C#C[C@]1(O)CC[C@H]2[C@@H]3CCc4cc(O)ccc4[C@H]3CC[C@@]21C`, the Potency was 21.1 µM (active) and 43 µM (active).

Turning to `NC(=O)NO`, the Potency entry is “inactive”.

In the case of `C=C(C)C(N)=O`, the Potency result is “inactive”.

As to `O=C(O)Cc1cccc2ccccc12`, the Potency result is “inactive”.

Consider `CCCCOCCOCCSC#N`, for which the Potency entry was “inactive”.

With `CCCCOC(=O)CCCCCCCCC(=O)OCCCC`, the Potency result is “inactive”.

Consider `COCCOCCOC`, for which the Potency entry is “inactive”.

For `CC1=C(/C=C/C(C)=C/C=C/C(C)=C/C(=O)O)C(C)(C)CCC1`, the Potency is 29.8 µM (active) and 61.2 µM (active) and 54.4 µM (active).

As to `Nc1cccc(N)c1`, the Potency is 61 µM (active) and inactive.

Turning to `CN(C)Cc1cc(CN(C)C)c(O)c(CN(C)C)c1`, the Potency result was “inactive”.

On to `C=CCOC(=O)CC(C)C`, for which the Potency entry was “inactive”.

Consider `C=CC(=O)NC(C)(C)CS(=O)(=O)O`, for which the Potency entry was “inactive”.

As for `NC(N)=NC(N)=NCCc1ccccc1`, the Potency is 17.1 µM (active) [middle of 4 runs].

`Cc1cccc(Nc2cc(Cl)nc(SCC(=O)O)n2)c1C`: the Potency entry was “inactive”.

Consider `C[C@]12CC[C@@H]3c4ccc(O)cc4C[C@@H](CCCCCCCCCS(=O)CCCC(F)(F)C(F)(F)F)[C@H]3[C@@H]1CC[C@@H]2O` (stereo not given in full), for which the Potency is 6.68 µM (active).

As to `CC(C)Cc1ccc(C(C)C(=O)O)cc1` (stereo not given), the Potency result is “inactive”.

With `Cc1c(N(C)CS(=O)(=O)O)c(=O)n(-c2ccccc2)n1C`, the Potency entry is “inactive”.

As for `NC(=O)N1c2ccccc2C=Cc2ccccc21`, the Potency result was “inactive and 54.5 µM (active)”.

For `CC(=O)OC/C=C(C)/C=C/C=C(C)/C=C/C1=C(C)CCCC1(C)C`, the Potency is 47.4 µM (active) and 30.6 µM (active).

`C1CNCCN1`: the Potency result was “inactive and 62.9 µM (active)”.

Regarding `CCCCCCCCCCCCCC(=O)OC(C)C`, the Potency entry was “inactive”.

Take `NC(=O)N/N=C/c1ccc([N+](=O)[O-])o1`: the Potency is 29.8 µM (active) and inactive and 38.6 µM (active).

`CC(C)CC(C)CC(O)CC(C)C` (stereo not given): the Potency result is “inactive”.

As for `CN/C(=C\[N+](=O)[O-])NCCSCc1ccc(CN(C)C)o1`, the Potency result is “inactive”.

With `CCCCCCCCOc1ccc(C(=O)c2ccccc2)c(O)c1`, the Potency result was “inactive and 68.6 µM (active)”.

On to `COc1ccccc1O`, for which the Potency entry is “inactive”.

`C/C=C/c1ccc(O)c(OC)c1`: the Potency entry is “inactive”.

Take `Cc1c(N(C)C)c(=O)n(-c2ccccc2)n1C`: the Potency result is “inactive”.

In the case of `CN(C)C=O`, the Potency entry is “inactive”.

As to `COc1cc(O)c(C(=O)c2ccccc2)cc1S(=O)(=O)O`, the Potency result was “inactive”.

Turning to `Cc1cnc(NC(=O)C2=C(O)c3ccccc3S(=O)(=O)N2C)s1`, the Potency result is “inactive and 27.3 µM (active)”.

On to `CCN1CCCC1=O`, for which the Potency entry is “inactive”.

In the case of `NC(=O)c1ccc([N+](=O)[O-])cc1Cl`, the Potency result was “inactive”.

In the case of `CC(=O)/C=C/C1=C(C)CCCC1(C)C`, the Potency entry was “inactive”.

In the case of `CCc1cc(C(N)=S)ccn1`, the Potency entry is “inactive”.

Take `O=C(O)CN(CC(=O)O)CC(=O)O`: the Potency entry is “inactive”.
